Each structure is given as a SMILES string. Values joined by “and” are separate entries in the source; they are usually repeats but may differ in a detail not shown here. Identical values can stand only once. The whole screen tested about 320,000 compounds, of which about 1,300 (0.41%) were called active. About 3% were inconclusive and are not listed. How the calls were made is not given here. A selection follows. Results with a measured potency or affinity are listed apart.

Usually inhibition stands for the relative decrease from the control value, in per cent.

This test is described as follows: growth inhibition of non-replicating M. tuberculosis (AID 488890).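 Further: plate controls were DMSO cells for no effect and high antibiotic wells for full effect.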 The settings on record: Mycobacterium tuberculosis non-replicating, at 25 µM, stronger effect = higher value.
On to `O=C1Cc2ccccc2C(=O)N1Cc1ccccc1`, for which the inhibition was -3.14%.
With `Cc1cc(C)nc(NC(=O)c2ccc(Br)s2)n1`, the inhibition was 55.2%.
In the case of `COc1ccc(Cl)cc1NC(=O)CN(C)C(=O)c1ccc(-n2cncn2)cc1`, the inhibition stood at 0.55%.
Next, `Nc1c(-c2ccccc2)cnn1-c1ccccc1`: -6.23%; `CCOC(=O)c1cccc(NC(=O)c2cccnc2)c1`: -4.27%.
In the case of `COC(=O)c1sccc1-c1ccc(C(=O)Nc2cccnc2)o1`, the inhibition was -4.8%.
Turning to `CC(=O)NC(=O)c1ccc(-c2ccc(Cl)cc2)o1`, the inhibition came out at 57.6%.
Consider `O=C(Nc1cccnc1)c1cc(-c2ccc(Cl)cc2)on1`, for which the inhibition came out at 71%.
The figure for `O=C(Nc1cccnc1)c1ccc(-c2cc(Cl)ccc2Cl)o1` is -8.82%; for `O=C(NNC(=O)c1ccccc1O)c1ccc(-c2ccc([N+](=O)[O-])cc2)o1` it is -16.6%; for `CCN(CC(=O)Nc1c(F)cccc1F)C(=O)CNC(=O)c1ccc2ccccc2c1` it is 18.6%.
In the case of `CN(C)S(=O)(=O)c1cccc(C(=O)NC(=S)N(CCC#N)Cc2cccnc2)c1`, the inhibition was 42.5%.
The figure for `COCC(=O)N1CCC(Oc2ccc(C(=O)N3CCCCCC3)cc2)CC1` is -1.31%.
Consider `COc1ccc(-c2sc3ccccc3c2-c2ccc(O)cc2)cc1`, for which the inhibition is 17.4%.
Next, `COc1ccc(NC(=O)CN(C)S(=O)(=O)c2ccc3c(c2)CCCN3C(C)=O)cc1`: -3.38%.
Consider `Cc1onc(C(=O)N2CCC(Cc3ccccc3)CC2)c1[N+](=O)[O-]`, for which the inhibition is -6.71%.
On to `CCOC(=O)CSc1nc2c(sc(=S)n2-c2ccc(CC)cc2)c(=O)[nH]1`, for which the inhibition turned out to be 48.4%.
Next, `COc1ccc(NC(=O)CNc2ccccc2N2CCCC2=O)cc1S(=O)(=O)N1CCOCC1`: 13.9%; `Cn1cccc1CC(=O)N/N=C/c1cc([N+](=O)[O-])ccc1Cl`: 14.2%.
Turning to `COC(=O)c1ccc(-c2ccc(C(c3c(C)[nH][nH]c3=O)c3c(C)[nH][nH]c3=O)o2)cc1`, the inhibition was 36.5%.
Next, `Cc1[nH][nH]c(=O)c1C(c1ccc(-c2cccc(C(=O)O)c2)o1)c1c(C)[nH][nH]c1=O`: -6.98%.
In the case of `Cc1c(NC(=S)NC(NC(=O)C(C)(C)C)C(Cl)(Cl)Cl)c(=O)n(-c2ccccc2)n1C` (centres undefined), the inhibition came out at 1.72%.
On to `O=C1OCC(CO)(CO)N=C1NNc1ccccc1[N+](=O)[O-]`, for which the inhibition turned out to be 4.31%.
The figure for `Cc1ccc(C(=O)N/N=C/c2ccc(-c3cccc(Cl)c3)o2)cn1` is -3.58%.
Take `O=C(CN1CCOCC1)N/N=C/c1ccc(-c2ccc(C(=O)O)cc2)o1`: the inhibition turned out to be 2.35%.
The figure for `Cc1ccc(C(=O)N/N=C\c2ccc(-c3ccc(Cl)c(Cl)c3)o2)cn1` is 16.6%; for `O=C(CN1CCOCC1)N/N=C/c1ccc(-c2cccc(Cl)c2Cl)o1` it is 20.1%; for `CCC(=O)N/N=C/c1ccc(-c2ccc([N+](=O)[O-])cc2)o1` it is 74.5%.
The figure for `CC1(CC(=O)N/N=C/c2ccc(-c3ccc(Cl)cc3)o2)OCCO1` is 69.5%; for `CN(C)c1ccc(C(=O)N/N=C/C23CC[C@@H](O)CC2(O)CC[C@@H]2[C@@H]3CCC3(C)C(C4=CC(=O)OC4)CCC23O)cc1` (some centres undefined) it is -3.55%; for `CCOC(=O)c1cc(C)n(-n2cnnc2)c1C` it is -3.13%.
Next, `COc1ccc2c(c1)nc(SCC(=O)C(C)(C)C)n2C`: 7.17%.
Regarding `COc1ccc(N=C(C)C2=C(O)c3ccccc3C2=O)cc1`, the inhibition amounted to 21%.
Next, `N#CC(=NCc1cccnc1)C1=C(O)c2ccccc2C1=O`: 16.1%; `COC(=O)C1=C(C)N(CCCC(=O)O)C(=O)NC1c1ccc(OC)cc1` (centres undefined): -3.65%; `CCOc1ccc(N2CC(=O)N(c3ccc(OCC)cc3)CC2=O)cc1`: 2.08%.
Next, `CCOc1ccc(N2C(=O)CNC2=S)cc1`: 27.5%; `CN(C(=O)c1ccccc1C(=O)OCC(=O)NCc1cccs1)C1CCCCC1`: -0.2%.
Next, `O=C(c1ccc(Br)o1)N1CCN(c2ccc(F)cc2)CC1`: 66.9%; `CN(C)C(=O)c1cccn1-c1ncc(C(F)(F)F)cc1Cl`: -7.62%.
For `COc1ccccc1-n1c(-c2ccccc2Br)nc2ccccc2c1=O`, the inhibition was 5.34%.
As to `O=c1c2ccccc2nc(-c2ccccc2)n1-c1ccccc1O`, the inhibition is 49.7%.
Next, `O=C(CCC(=O)N1CCN(c2ccc(F)cc2)CC1)c1ccc(Cl)cc1`: 37.7%; `Cc1c(Cl)cccc1NC(=O)C1CCCN(S(C)(=O)=O)C1` (centres undefined): 1.51%.
For `Cc1ccc(S(=O)(=O)N2CCCCC2)cc1NC(=O)COC(=O)C1=COCCO1`, the inhibition is -3.36%.
For the compound `CC(=O)c1c(O)cc(C(C)C)n(-c2ccccc2)c1=O`, the inhibition turned out to be 6.76%.
Regarding `C=CCNC(=O)N[C@@H](CCSC)C(=O)OC`, the inhibition is -9.43%.
On to `O=C(COC(=O)c1n[nH]c2ccccc12)NCCc1ccc(Cl)cc1`, for which the inhibition turned out to be 18.4%.
The figure for `Cc1ccccc1NCc1nc2ccccc2n1C` is 34.2%; for `CCCn1c(CNC(=O)Cc2ccccc2)nc2ccccc21` it is -2.66%.
For the compound `CCCn1c(CNc2ccc(Br)cc2)nc2ccccc21`, the inhibition turned out to be 66.1%.
The figure for `Cn1c(CNc2ccc(O)cc2)nc2ccccc21` is 73.1%; for `COc1ccc(S(=O)(=O)N2CCC(C(=O)N3CCCCC3)CC2)cc1` it is -4.95%.
As for `O=C(CNC(=O)c1cccs1)NCC(=O)OCc1ccccc1Br`, the inhibition was determined as 20.5%.
The figure for `Cc1ccc(S(=O)(=O)Nc2ccc(F)cc2)cc1C(=O)N1CCOCC1` is -12.4%.
Next, `COc1cc(OC)nc(-n2ncc(OC)c(Br)c2=O)n1`: -12%; `COC(=O)c1cnn(-c2nc(OC)cc(OC)n2)c1C`: -11.5%.
The figure for `COc1cc(C(=O)ON=C2C3CC4CC(C3)CC2C4)cc(OC)c1OC` is 46.9%.
As for `COc1ccc(-c2nc(CSCC(=O)N3CCN(C(=O)c4ccco4)CC3)c(C)o2)cc1OC`, the inhibition is -16.5%.
Regarding `CCOC(=O)C1(CCOc2ccccc2)CCN(C(=O)CCSC)CC1`, the inhibition came to 10.9%.
Consider `CN1CCN(C(=O)CCN2C(=O)/C(=C/c3ccccc3Cl)SC2=S)CC1`, for which the inhibition was found to be 18.9%.
Next, `COc1cccc(/C=C2\SC(=S)N(CCCC(=O)N3CCCCC3)C2=O)c1`: 79%; `COc1cccc(/C=C2/SC(=S)N(CCC(=O)N3CCOCC3)C2=O)c1`: 46.5%.
Next, `O=C(CCN1C(=O)/C(=C\c2ccccc2Cl)SC1=S)N1CCN(c2ccccc2)CC1`: 73.2%.
As to `O=C(c1ccco1)N1CCN(C(=O)c2ccc(COc3ccc(Cl)cc3Cl)o2)CC1`, the inhibition is 11.7%.
Consider `CS(=O)(=O)c1ccc2nc(NC(=O)CN3C(=O)C4CC=CCC4C3=O)sc2c1` (centres undefined), for which the inhibition was -9.69%.
In the case of `COC(=O)c1ccc(N2NC(=O)/C(=C/c3cc(OC)c(OC)c(OC)c3)C2=O)cc1`, the inhibition was determined as 13.4%.
Regarding `C=CCn1c(O)c(N=NC(=O)c2ccc3c(c2)OCO3)c2ccccc21`, the inhibition amounted to 11.7%.
The figure for `Cc1cc(C)n2nc(CNS(=O)(=O)c3ccc(CC(C)C)cc3)nc2n1` is 7.85%; for `O=C(NC1CC1)C1CC(=O)N(C2CCCCC2)C1` (centres undefined) it is -5.51%.
The figure for `CC(NC(=O)CSc1nnc(-c2cc3cc(Cl)ccc3o2)n1C)c1ccccc1` (centres undefined) is 16.7%; for `CNC(C)C#Cc1ccc2oc3cccc(OC)c3c(=O)c2c1` (centres undefined) it is 57.7%; for `CNC(C)C#Cc1ccc2c(=O)c3c(OC)cccc3oc2c1` (centres undefined) it is 42.6%.
`CCOc1ccc(S(=O)(=O)N2CCC(C(=O)N3CCCCCC3)CC2)cc1C`: the inhibition amounted to 21.6%.
Consider `O=[N+]([O-])c1ccc(N2CCCCC2)cc1SCCO`, for which the inhibition came out at 7.65%.
Turning to `CC(C)NC(=O)c1ccc(CN2CCc3ccccc3C2)cc1`, the inhibition is -40%.
For the compound `CC(=O)Nc1ccc(NC(=O)c2ccc(CN3CCc4ccccc4C3)cc2)cc1`, the inhibition is 28.5%.
The figure for `CCOC(=O)C1=C(C)Nc2sc(C(=O)c3ccc(OC)cc3)c(N)c2C1c1ccc(C(=O)OC)cc1` (centres undefined) is 26.4%.
The figure for `CCCCCC(=O)NC(=S)Nc1cccc(-c2nc3ncccc3o2)c1` is -12.6%; for `COC(=O)c1ccc(C)c(NC(=O)CSc2nc3[nH]c(=O)cc(O)c3s2)c1` it is 11.9%; for `COc1cccc(C(=O)OCC(=O)N2CCc3ccccc3C2)c1` it is 43.9%.
As for `Nc1ccc(C(=O)OCC(=O)N2CCc3ccccc3C2)cc1[N+](=O)[O-]`, the inhibition worked out at 39%.
Take `COc1cccc(-c2nc(-c3ccccc3)c(-c3ccccc3)[nH]2)c1OCC(=O)O`: the inhibition is 4.59%.
The figure for `O=[N+]([O-])c1cc(C(F)(F)F)ccc1NC1CCN(Cc2ccccc2)CC1` is 52.5%; for `FC(F)Sc1ccc(-n2c(-c3ccc(Cl)cc3)c[n+]3c2CCC3)cc1` it is -0.67%.
The figure for `CCOc1ccc(C(=O)NCc2ccncc2)cc1OCC` is -10.7%; for `NS(=O)(=O)c1ccc(OC(=O)CNC(=O)OCc2ccccc2)cc1` it is 6.9%.
The figure for `Cc1ccc(S(=O)(=O)N2CCN(C(=O)c3c(-c4ccccc4)noc3C)CC2)cc1C` is 8.79%; for `O=C(O)COc1ccc(Br)cc1CP(=O)(c1ccccc1)c1ccccc1` it is -5.1%.
In the case of `CCOC(=O)c1c(C)nn(-c2ncccc2NC(=O)NC(C)C)c1C`, the inhibition is -15.3%.
For `c1ccc(-c2cn(-c3ccccc3)c3[n+]2CCCS3)cc1`, the inhibition is -2.11%.
Next, `Cc1ccc(-c2cn(-c3ccccc3)c3[n+]2CCCS3)cc1`: 9.74% and -19.1%; `CCn1cc(C(=O)NC(=S)Nc2ccccc2[N+](=O)[O-])cn1`: 26.2%; `COCCNC(=O)C(c1ccc(O)cc1)N(Cc1cccs1)C(=O)CCC(=O)Nc1ccccn1` (centres undefined): 7.81%.
The figure for `CCn1c(SCc2ccc([N+](=O)[O-])cc2)nnc1C(C)NC(=O)c1ccccc1Br` (centres undefined) is -7.9%; for `COc1ccc(CNC(=O)c2cc3c(C)nc4ccccc4c3o2)c(OC)c1` it is 31.7%; for `COC(=O)C1CC(c2ccc(Cl)cc2)=NO1` (centres undefined) it is 10.9%.
With `O=C(OCC1CC(c2ccccc2)=NO1)c1ccc(Cl)cc1` (centres undefined), the inhibition worked out at 25.9%.
The figure for `CC(NS(=O)(=O)c1ccc2c(c1)oc(=O)n2C)c1ccccc1` (centres undefined) is -7.19%; for `CC1Oc2ccccc2N(CC(=O)NC2CCCCC2)C1=O` (centres undefined) it is -12.6%.
Next, `COc1ccc(S(=O)(=O)N=Nc2c(O)[nH]c3ccccc23)cc1`: 2.14%; `O=C(Nc1cccc(Br)c1)c1ccc(OC2CSC2)cc1`: 79.7%; `O=C(NCCNC(=O)c1cccc(O)c1)c1cccc(O)c1`: -13.5%.
Next, `CCOC(=O)c1cc2c(C)[nH]c(C)c2cc(C(=O)OCC)c1=O`: -5.61%.
`CC(=O)Nc1ccc(NC(=O)C(C)Oc2ccc(Cl)cc2Cl)cc1` (centres undefined): the inhibition was 4.67%.
The figure for `CC(Oc1ccc(Cl)cc1Cl)C(=O)Nc1ccc(O)cc1` (centres undefined) is -1.96%.
`CC(=O)c1cnc(Nc2nc(C)c3cc(C)c(C)cc3n2)nc1C`: the inhibition is 16.2%.
As to `COc1ccc(-c2cc3ccccc3oc2=O)cc1`, the inhibition is 24.3%.
For the compound `O=c1oc2ccccc2cc1-c1nc(-c2ccccc2)no1`, the inhibition is -0.8%.
